# Screening results from PubChem BioAssay.
# The list is not random: actives were taken first. Their share in the collection is about 27%.
# Cav32 inh: human Cav3.2 channel inhibition, primary screen | O95180 | Cav3.2-expressing cells, Fluo-4 calcium fluorescence FDSS; hits give low values | B-score at 10 µM | 100,000 compounds, 4% hits | AID 449739;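 active = single-dose well whose peak fluorescence ratio is a statistical outlier from its plate by either plate-standardised score or position-corrected B-score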
# CYP2C19 inh: human CYP2C19 inhibition; CYP2C19 Supersomes, luciferin-H EGE luminescence, 30 min; 96,000 compounds, 21% hits; P33261; inhibition, % at 5 µM;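 active = CYP2C19 inhibition above a set limit at 5 µM in the primary screen, cut at about 50% in these data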;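 also: plate controls were negative control wells for no effect and 2.5 mM tranylcypromine positive control for full effect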
# CYP2C19 activ: cytochrome P450 2C19 (human) activation | P33261 | recombinant CYP2C19, luciferin-H EGE luminescence; hits give high values; 0 = fully inhibited enzyme, 1 = untreated enzyme | activation factor at 5 µM | 96,000 tested, under 10 active | AID 1025;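 active = activation factor of at least 2 at 5 µM in the primary screen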;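 also: 0 = wells with 2.5 mM tranylcypromine and 1 = vehicle-only wells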
# CYP2C9 act: increases human cytochrome P450 2C9 activity; P11712; recombinant CYP2C9, luciferin-H conversion, luminescence; hits give high values; factor 1 = untreated enzyme, 0 = blocked; activation factor at 5 µM; 96,000 compounds, 1.4% hits;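 active = activation factor of 2 or more for CYP2C9 at a 5 µM dose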;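 also: 0 = sulfaphenazole-blocked wells and 1 = vehicle-only wells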
# CYP2C9 inh: blocks human cytochrome P450 2C9; P11712; CYP2C9 Supersomes, luciferin-H conversion, luminescence; inhibition, % at 5 µM; AID 777; 96,000 compounds, 20% hits;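 active = blocking of liver enzyme CYP2C9 beyond about 50% at 5 µM, limit read from the data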
# * hit, by the source's call; x = no result given.
SMILES,Cav32 inh,CYP2C19 inh,CYP2C19 activ,CYP2C9 act,CYP2C9 inh
CCc1ccccc1-n1c(SCC(=O)Nc2ccc3c(c2)OCCO3)nc2[nH]ncc2c1=O,0.61,54*,0.5,0.4,61*
CCc1cccc(C)c1NC(=O)CSc1nnc(-c2cc3cc(Br)ccc3o2)n1CC,-1.2,12,0.9,0.4,56*
COc1ccc(/C=N/NC(=O)c2cccc([N+](=O)[O-])c2)cc1OC(=O)c1ccc(C)cc1,-5.4*,36,0.6,0.5,54*
O=C(CSCc1nc2ccccc2[nH]1)N1CCN(c2ccc(F)cc2)CC1,0.14,48,0.5,0.5,46
CCOc1ccccc1C(=O)Nc1cccc(-c2nnc(-c3ccccc3)o2)c1,-2.1,17,0.8,1.8,-81
CC(C)(C)NC(=O)Cn1c(SCC(N)=O)nc2ccccc21,0.015,-18,1.2,1.2,-16
Cc1ccc(CNc2cc(-c3nn4c(C)nnc4s3)ccc2C)s1,-2.1,28,0.7,0.5,54*
CN(C)S(=O)(=O)c1cccc(C(=O)OCC(=O)NCc2ccccc2)c1,0.45,-7,1.1,1,3
Cc1ccccc1N1CCN(C(=O)CN2C(=O)c3ccccc3C2=O)CC1,0.59,17,0.8,0.9,12
N=C1C(c2ccccc2)=C(O)CN1c1ccc2c(c1)OCO2,x,-9,1.1,1.1,-5
CCn1c(SCC(=O)Nc2ccc3c(c2)c2ccccc2n3CC)nnc1-c1cnccn1,x,53*,0.5,1.4,-44
Cc1c(Cc2ccccc2)c(=O)oc2cc(OC(=O)c3ccccc3)ccc12,-1.5,60*,0.4,0.6,40
CC1CCc2nn(CC(=O)NC3CCCC(C)C3C)cc2C1 (configuration not stated),-0.76,2,1,1,3
CN1CCN(c2ccc(Cl)cc2NC(=O)C2COc3ccccc3O2)CC1 (configuration not stated),-4.5*,11,0.9,0.6,38
COc1ccc(C2OC(=O)CC2C(=O)N2CCN(c3cc(Cl)ccc3C)CC2)cc1OC (configuration not stated),-1.9,73*,0.3,0.2,85*
O=Cc1cn(-c2ccccc2)nc1-c1cc2cc(O)ccc2oc1=O,1.5,6,0.9,0.2,81*
Cc1cccc(CC(=O)OCn2nnc3ccccc3c2=O)c1,-0.93,33,0.7,1.1,-10
COc1c(F)c(F)c(C(=O)Nc2ccc(N3CCN(Cc4ccccc4)CC3)cc2)c(F)c1F,-4.2,-22,1.2,0.4,57*
CCOC(=O)Cn1nnc2c(sc3nc4c(c(-c5ccccc5)c32)CCC4)c1=O,-0.13,-14,1.1,1,-1
COCc1nnc(NS(=O)(=O)c2ccc(NC(C)=O)cc2)s1,-0.057,1,1,0.7,34
Cc1cc(NC(=O)COC(=O)C2CCCN2C(=O)c2cccs2)no1 (configuration not stated),0.28,-12,1.1,1,1
O=C(CN1CCN(c2ccccc2)CC1)Nc1ccc(OCc2ccccc2)cc1,-0.77,7,0.9,0.7,29
Cc1ccccc1NC(=O)c1sc(Cl)nc1-c1ccccc1,1.9,61*,0.4,0.6,44
CCCCN(C)C(=O)C1CCC(=O)N(c2cc(OC)c(OC)c(OC)c2)C1c1ccc(OC)cc1 (configuration not stated),1.1,x,x,x,x
N#CC1=C(N)NC(SCc2ccccc2)=C(C#N)C12CCCCC2,x,100*,0,0,100*
SMILES,Cav32 inh,CYP2C19 inh,CYP2C19 activ,CYP2C9 act,CYP2C9 inh
Cc1cccc(NC(=O)CSc2nnc(CCC(=O)Nc3ccc(C)c(Cl)c3)n2C)c1,0.0034,-4,1,1.2,-19
CC(NC(=S)NCCc1ccccc1)C(c1cccs1)N1CCN(Cc2ccccc2)CC1 (configuration not stated),-4.6*,x,x,x,x
Cc1ccc(OCC(=O)NC2CCS(=O)(=O)C2)cc1 (configuration not stated),-4.7*,28,0.7,1,3
COc1cccc(-c2csc(N3CCN(C(=O)C4CCCCC4)CC3)n2)c1,x,77*,0.2,0.4,58*
O=C(CN1CCC(NC(=O)Cc2ccccc2)CC1)Nc1cccc2ccccc12,1.9,33,0.7,0.8,23
C#C[C@]1(O)CC[C@H]2[C@@H]3CCC4=Cc5oncc5C[C@]4(C)[C@H]3CC[C@@]21C,-4.5*,x,x,x,x
CC(C)(C)c1ccc(-c2nnc3sc(-c4ccncc4)nn23)cc1,0.059,58*,0.4,0.5,53*
Cc1ccc(Cl)cc1NC(=O)N[C@@H](C)C(=O)O,-0.75,-18,1.2,1.2,-16
CCn1c(Cc2ccccc2)nnc1SCC(=O)Nc1ccc(N2CCOCC2)c(Cl)c1,-2.8,80*,0.2,0.4,58*
CN1CCN(C(=O)CCCOc2cc(=O)n(C)c3ccccc23)CC1,0.53,-1,1,0.9,12
Cc1ccc(-n2nnnc2SCC(=O)N2CCc3ccccc3C2)c(C)c1,-1.8,1,1,2*,-100
CC(C)C(NC(=O)c1cccs1)c1nnc(SCC(=O)Nc2nccs2)n1C (configuration not stated),0.33,6,0.9,0.6,41
CCCCn1c(-c2ccc([N+](=O)[O-])cc2)n[nH]c1=S,2,-5,1,1,0
COc1ccccc1NC(=O)C1CCCN(S(=O)(=O)c2cnc[nH]2)C1 (configuration not stated),0.74,62*,0.4,0.4,61*
C=CCn1c(SCc2csc(C)n2)nc2sc3c(c2c1=O)CCCC3,-0.024,21,0.8,0.5,50*
c1ccc(Cn2cc(CNc3ccccc3)nn2)cc1,-0.6,x,x,x,x
C=CCn1c(NC(=O)c2ccccc2Cl)c(C#N)c2nc3ccccc3nc21,-7*,-19,1.2,1,0
COc1ccc(Cl)cc1C(=O)NCCN(C)C,0.79,-6,1.1,1.1,-5
CSc1nc2nc(C(F)(F)F)cc(-c3ccccc3)n2n1,0.91,27,0.7,0.4,62*
O=C(COC(=O)[C@H](Cc1ccccc1)NS(=O)(=O)c1ccccc1F)NC1CCCCC1,-4.9*,17,0.8,0.5,46
O=C(Nc1ccc(NC(=O)C2CC2)nc1)c1cccnc1,0.048,5,1,0.8,15
CC1CC1C(=O)OCc1cc(=O)n2cc(Br)ccc2n1 (configuration not stated),0.15,63*,0.4,0.6,36
CN(C)CCOCCSc1ccc(Cl)cc1,1.4,13,0.9,0.9,6
Cn1nnnc1SCC(=O)Nc1c(Cl)cccc1Cl,-0.025,10,0.9,0.8,15
Cc1ccc(-c2nn3c(C)nnc3s2)cc1NC(=O)CSc1ccc(Cl)cc1,-0.84,x,x,x,x
Cc1ccccc1C(=O)Nc1ccc2c(c1)OCO2,0.46,84*,0.2,0.6,38
O=C(COc1cccc2ccccc12)N1c2ccccc2CCc2ccccc21,-6.6*,76*,0.2,0.2,84*
